Bioassay records from PubChem BioAssay.
UbGFP stabilizer – Ubiquitin-GFP Assay; Ubiquitin-GFP reporter cells, proteasome inhibition, GFP fluorescence; response scale: untreated = 0%, 10 µM MG-132 = 100%; Potency, µM (top dose mostly 45.9 µM), actives largely listed as activators; 67,000 tested, under 10 active; AID 526, 2006; active means well fitted activation curve with a large enough effect, not every such curve was filed as active; inconclusive means small, poorly fitted or top-dose-only effect, or another doubt; inactive means no such curve, though single readings can be large or run the other way
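U2OS cells stably expressing ubiquitin(G76V)-GFP, seeded overnight in 0.5% FBS medium, were exposed to compounds (qHTS, 46 uM to 2.9 nM) for 4 hr at 37 °C. GFP-positive cells were counted by laser cytometry (488 ex/515 em), normalized between basal and 10 uM MG-132.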
HBB splicing – qHTS Assay for Modulators of Hemoglobin Beta Chain Splicing | HBB splicing reporter cell assay, activation; EGFP reporter with mutant IVS2-654 intron; response scale: normalised to 500 nM splice-correcting PNA | Potency, µM (series often up to 46.1 µM), actives largely listed as activators | 65,000 tested, 0.06% active | AID 925, 2007
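Compounds were applied for 2 days to HeLa EGFP-654 cells, 500/well in Optimem with 2% FCS. The reporter's EGFP is disrupted by mis-splicing of beta-globin intron IVS2-654. Readout: summed well GFP fluorescence from 488 nm laser scanning; reference was 500 nM antisense […] 654 PNA.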
GBA activity – Glucocerebrosidase | Lysosomal acid glucosylceramidase (Homo sapiens), P04062 | purified enzyme, resorufin glucoside fluorescence (screen aimed at inhibitors), 20 min | AID 360, 2006 | Potency, µM | 48,000 tested, 1.1% active; in the data active means potency below about 15 µM; inconclusive means mostly about 16 µM to 33 µM;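 further: the screen sought inhibitors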
Target sequence (P04062 whole entry, looked up): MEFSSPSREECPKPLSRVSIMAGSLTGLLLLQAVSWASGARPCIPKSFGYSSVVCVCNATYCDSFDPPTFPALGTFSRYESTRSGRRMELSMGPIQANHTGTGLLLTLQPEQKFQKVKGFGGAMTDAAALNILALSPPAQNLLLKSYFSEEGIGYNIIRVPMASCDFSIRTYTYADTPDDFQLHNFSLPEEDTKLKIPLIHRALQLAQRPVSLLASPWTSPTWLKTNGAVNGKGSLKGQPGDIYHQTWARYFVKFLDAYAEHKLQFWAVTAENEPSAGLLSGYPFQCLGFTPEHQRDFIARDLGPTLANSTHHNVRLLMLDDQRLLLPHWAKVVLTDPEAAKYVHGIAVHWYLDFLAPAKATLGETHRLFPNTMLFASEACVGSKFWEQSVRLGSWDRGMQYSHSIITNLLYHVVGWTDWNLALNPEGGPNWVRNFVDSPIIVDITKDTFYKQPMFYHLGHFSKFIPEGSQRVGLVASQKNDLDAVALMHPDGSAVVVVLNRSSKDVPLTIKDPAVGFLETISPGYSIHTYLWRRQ
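Normal human glucocerebrosidase (0.2 nM final) was assayed with resorufin β-D-glucopyranoside (30 uM final) in 50mM citric acid/KH2PO4, 10mM sodium taurocholate, 0.01% tween-20, pH 5.9. Compounds were titrated; fluorescence (Ex 548, Em 600) read after 20 min at RT.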
Epigenetic mod – qHTS Assay for Epigenetic Modulators; mouse C127i GFP locus derepression, cytometry, 30 h; Potency, µM (highest dose often 46.1 µM); 68,000 tested, 0.09% active; AID 597, 2007
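Read-out is the number of GFP-positive cells, scored as fluorescent objects 20 to 120 um wide, reflecting derepression of a silenced CMV-GFP reporter in murine C127i cells after 30 h compound exposure at 37 C.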
USP2a inh – qHTS Assay for Inhibitors of Ubiquitin-specific Protease USP2a; 60,000 tested, 0.1% active; Ubiquitin carboxyl-terminal hydrolase 2 (Homo sapiens), O75604; Potency, µM (series often up to 38.3 µM), hits mostly inhibitors; USP2a enzymatic assay, qHTS inhibition; further: nearly all actives have a fitted effect of over 60% in size
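USP2 core (20 nM final) was preincubated with compound for 30 min at RT in 20 mM Tris-HCl pH 8.0, 2 mM CaCl2, 2 mM beta-mercaptoethanol; Ub-PLA2 (20 nM) plus NBD C6-HPC (20 uM) then added, fluorescence read after 2.5 h.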
Hsp90 Hop PPI – qHTS Assay for Disrupters of an Hsp90 Co-Chaperone Interaction. Hsp90 C-terminal peptide / TPR2A (Hop) interaction, human. 71,000 tested, 0.44% active. Potency, µM (series often up to 57 µM). AlphaScreen TPR2A-His6 binding biotin-Hsp90 C-terminal peptide; active means well fitted curve in either direction with a large enough effect; inconclusive means small, poorly fitted or top-dose-only effect, or another doubt
Numbers stand for hits; – = inactive; ? = inconclusive; · = no result shown; [ ] = dose if it differs, or a comment. This is a sample that favours compounds with a hit; in the whole collection about 1.1% have one here. Unless noted, the call rests on the fitted dose curve; in most records, active means well fitted curve in the direction sought with a large enough effect; inconclusive means small, poorly fitted or top-dose-only effect, or another doubt; inactive means no such curve, though single readings can be large; an effect the other way counts as inactive or inconclusive.

SMILES	UbGFP stabilizer	HBB splicing	GBA activity	Epigenetic mod	USP2a inh	Hsp90 Hop PPI
CC(C)(C)c1csc(NC(=O)c2ccc(Cl)s2)n1	–	–	14.7	–	–	–
N[C@H](C(=O)O)[C@H](OCc1ccccc1)C(=O)O	–	·	·	–	·	–
Cc1ccc(-c2cc(C(F)F)nc(N3CCC(C)CC3)n2)cc1	–	–	–	–	–	25.1µM
N#Cc1c(C(F)(F)F)cc(-c2ccco2)nc1SCc1ccccn1	–	15.8µM	–	?	–	–
CCc1nnc(NC(=O)Cn2nnc(-c3ccccc3F)n2)s1	–	–	4.5	–	·	–
N#Cc1nc(Cc2ccccc2)oc1N1CCN(c2ccccc2)CC1	–	–[0.369 µM]	–	–	–	?
O=C(c1cnccn1)N1CCC2(CCCN(Cc3ccncc3)C2)CC1	–	–	·	–[9.22 µM]	–	–
O=c1c(-c2ccc(Cl)cc2)nc2cnc(N3CCNCC3)nc2n1CCc1ccccc1	–	–	·	–[9.22 µM]	–	–
O=c1oc2c(O)c(O)cc3c(=O)oc4c(O)c(O)cc1c4c23	–	·	·	–[9.22 µM]	–	31.6µM
COC(=O)c1sccc1NC(=O)c1csc(C)c1	–	–	12.8	–	–	–
c1ccc(Nc2nc(-c3ccc4c(c3)OCO4)nc3ccccc23)cc1	–	–	·	–[9.22 µM]	–	–
O=C(O)CCCCn1ccc(=O)[nH]c1=O	–[9.17 µM]	–[9.22 µM]	·	–[9.22 µM]	·	–[11 µM]
CC1CCc2cccc3c2N1c1cc(C#N)c(C#N)cc1O3 (stereo not drawn)	–	?	5	–	–	?
c1ccc(C(c2ccccc2)N2CCC3(CCNCC3)CC2)cc1	–	–	·	–[9.22 µM]	–	–
N#Cc1nc(Cc2cccc3ccccc23)oc1NCCCn1ccnc1	·	–[0.369 µM]	13	–	–	–
Nc1ccc2c3c(cccc13)CC2	·	·	·	13µM	·	·
Cc1ccc(S(=O)(=O)NCCCOC(=O)Nc2ccncc2)cc1	–	–	8.9	–	–	–
CCCn1c(=S)[nH]c2cc(C(=O)NCC3CCCO3)ccc2c1=O (stereo not drawn)	–	–	·	·	·	–
COc1ccccc1-c1cc(NCc2ccccc2)ncn1	–	–	·	–[9.22 µM]	–	–
Nc1cccc2c(N)cccc12	·	–	·	·	·	–
O=C(c1csnn1)N1CCC2(CCCN(c3ccc(-c4ccccc4)cc3)C2)CC1	–	–	·	–[9.22 µM]	–	–
CC1(C)Cc2c(sc3c2C2=NCCN2C=N3)CS1	·	·	·	–	·	·
COc1ccc(O[C@H]2C=C[C@@H](c3ccccc3)O[C@H]2COC(=O)CC/C(C)=N\OC[C@@H](O)[C@H]2O[C@H]3OC(C)(C)O[C@H]3[C@@H]2O)cc1	·	–[9.22 µM]	·	·	·	·
O=C(Cn1cccc1)Nc1ccc(OC(F)(F)F)cc1	–	–	15.2	–	–	–
O=C(c1ccc(S(=O)(=O)N2CCC(c3nc4ccccc4[nH]3)CC2)cc1)N1CCOCC1	–	·	–	–	13µM	–
SMILES	UbGFP stabilizer	HBB splicing	GBA activity	Epigenetic mod	USP2a inh	Hsp90 Hop PPI
NC(=O)C1CCN(c2nc(-c3ccccc3)nc3c2oc2ccccc23)CC1	·	–[0.369 µM]	8.27	–	–	–
C/C1=C2N=C(/C=C3N=C(/C(C)=C4\[N-]C(C)(C5N=C1C(C)(CCC(=O)NCC(C)OP(=O)([O-])O[C@H]1C(O)C(n6cnc7cc(C)c(C)cc76)O[C@@H]1CO)C5CC(N)=O)C(C)(CC(N)=O)C4CCC(N)=O)C(C)(CC(N)=O)C\3CCC(N)=O)C(C)(C)C/2CCC(N)=O.[CH2-]C1OC(n2cnc3c(N)ncnc32)C(O)C1O.[Co] (stereo partly drawn)	·	·	·	·	3.16µM	·
CC(=O)OCC(=O)[C@@]1(O)CCC2C3CC(C)C4=CC(=O)C=CC4(C)C3C(O)CC21C (stereo partly drawn)	·	·	·	·	–	·
Cc1cccc(N2C(=O)c3cccc4c(N(C)CCO)ccc(c34)C2=O)c1	–[9.17 µM]	20µM	·	–	–[7.66 µM]	–[11 µM]
CCOC(=O)[C@]1(C(NC(=O)OC)c2ccco2)CCCC1=O (stereo partly drawn)	·	–[9.22 µM]	·	·	·	·
CCCCNC(=O)C(c1ccc(OCC(=O)OC)c(C(=O)OC)c1)N(Cc1ccccn1)C(=O)CCCCCN1C(=O)NC(c2ccc(-c3ccccc3)cc2)C(C(=O)OCc2ccccc2)=C1C (stereo not drawn)	·	–	·	·	·	–
CCN(CC)c1ccc2cc(-c3nnc(-c4ccncc4)o3)c(=O)oc2c1	·	·	·	2µM	·	·
